GC-A act = GC-A stimulated cGMP production enhancers – HEK293 GC-A cells, cGMP TR-FRET, EC30 ANP, primary screen; AID 1671463, 2021; 0% at EC30 ANP, 100% saturating ANP; activation, % at 10 µM; actives 0.14% (n = 370,000); Atrial natriuretic peptide receptor 1 (Homo sapiens), P16066; in the data active = activation above about 40%
HDAC3 inhib = HDAC3 deacetylase inhibitors, primary screen, biochemical, fluorescence, cell-free homogeneous | Histone deacetylase 3 (Homo sapiens), O15379 | inhibition, % at 8.3 µM | recombinant HDAC3, fluorogenic peptide/trypsin coupled | AID 2718, 2010 | actives 0.15% (n = 320,000); in the data active = inhibition above about 26%, passing the limit was not always enough
GC-B act = human GC-B receptor activators, primary screen, HEK293 GC-B cells, cGMP TR-FRET, EC30 CNP; Atrial natriuretic peptide receptor 2 (Homo sapiens), P20594; activation, % at 10 µM; actives 0.11% (n = 370,000); 0% at EC30 CNP, 100% saturating CNP; AID 1920062, 2024;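 active = activation at 10 µM reaching about 35% in either raw or pattern-adjusted values, limit read from the data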
ALR inh = inhibitors of human ALR sulfhydryl oxidase, primary screen, biochemical, H2O2 detection, HRP-luminol luminescence, single point. FAD-linked sulfhydryl oxidase ALR (Homo sapiens), P55789. purified ALR, DTT oxidation. inhibition, % (concentration not given with the values). actives 3.8% (n = 290,000). AID 485317, 2010;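 active = mean replicate inhibition above about 79%, with every replicate also reaching it, limit read from the data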
An asterisk follows results filed as active; u = inconclusive; x = no result given. Shown is part of a subset that was picked to be rich in hits.

SMILES	GC-A act	HDAC3 inhib	GC-B act	ALR inh
CN1C=CC=C/C1=C1\SC(=S)N(C2CCCCC2)C1=O	1.6	5.7	-1.4	98.9*
Cc1ccc(S(=O)(=O)CCC(=O)Nc2ccccc2N2CCCC2)cc1	1.4	13.2	-6.5	98.5*
CC(=O)N1c2ccccc2Sc2ccccc21	-1.8	2.7	-6.8	-3.3
COc1ccc(Nc2ccc(OC)cc2)cc1	-3.0	12.5	-4.7	98.8*
CC1C(=O)N2CCCc3cc(NC(=O)c4ccccc4Br)cc1c32 (stereo not given)	1.8	-17.5	3.2	-3.8
NC(=O)NCCC1=CCCCC1	0.4	-3.6	0.6	-2.1
N#C/C(=C\c1cccc(OCC(=O)O)c1)c1nc2ccccc2[nH]1	-5.5	-7.0	-1.8	97.9*
O=C(CCl)N(c1ccc(Cl)cc1)c1c[nH]c2ccccc12	-43.6	-0.3	-20.1	97.9*
Cc1sc(-c2ccncc2)nc1OC(=O)c1ccccc1	6.9	-1.4	-4.8	11.5
Fc1ccc(NCc2nnc3n2CCCCC3)cc1	1.1	-8.6	1.7	19.5
COc1cc(-c2noc(C3CCCN(C(=O)c4ccccc4)C3)n2)cc(OC)c1OC (stereo not given)	-9.3	u	-13.7	-31.4
COc1ccc(CN2CCN(CCc3ccccc3)C(CCO)C2)cc1Cn1cncn1 (stereo not given)	5.1	1.2	4.8	-2.8
Cc1cc2c(N=O)c(NO)ccc2[nH]1	x	3.2	x	78.9*
CC[C@]1(c2ccccc2)C(=O)N(C(=O)OC)N1C(=O)OC	-2.1	44.4*	6.2	5.2
CC1C(=O)NN=C1C(=O)N/N=C\c1ccc(O)cc1O (stereo not given)	0.1	4.0	-4.4	98.2*
COc1cc(/C=C(\CC(=O)O)c2nc3ccccc3s2)cc(OC)c1O	1.2	4.9	-3.9	99.5*
CCOc1ccc(NC(C)c2cc(Cl)ccc2O)cc1 (stereo not given)	0.9	9.5	5.4	98.9*
O=C(/C=C/c1cccs1)N1CCN(c2ccc(O)cc2)CC1	-3.1	0.3	-3.5	99.1*
CC(=O)c1ccc(NC(=O)COC(=O)C2C3CC4OC(=O)C2C4C3)cc1 (stereo not given)	-2.7	-1.2	-0.6	0.0
Cc1cc(NC(=O)CSCC(=O)N2CCN(c3ccccc3)CC2)no1	0.7	-4.0	0.3	99.1*
CCCCn1c(SCC(=O)Nc2ccc(OC)cc2)nc2ccc(N3CCOCC3)cc2c1=O	0.7	4.6	-4.7	99.0*
CCCOc1ccc(C(=O)N2CCC(Oc3cccnc3)CC2)cc1	-1.6	x	-3.0	x
O=C(CCl)N(c1ccccc1)c1c[nH]c2ccccc12	-1.9	-1.1	3.3	61.7
CCN(CCCNC(=O)C1CCN(S(=O)(=O)N2CCC3(CC2)OCCO3)CC1)c1ccccc1	2.3	3.2	2.3	98.8*
O=S(=O)(c1cccs1)n1nnc2ccccc21	4.1	-4.5	-0.1	-3.9
SMILES	GC-A act	HDAC3 inhib	GC-B act	ALR inh
N#C/C(=C\c1ccc(-c2ccccc2)o1)C(=O)Nn1cnnc1	2.1	-2.4	0.8	97.6*
COc1ccc(NC(=O)c2cc(-c3cc(Cl)ccc3OC)n[nH]2)c(C)c1	74.7*	x	87.8*	x
CCCC(=O)n1nc(-c2ccccc2)nc1SC	4.2	32.0*	12.1	42.6
Cc1ccc(Nc2ccc(NCc3ccccc3)nn2)cc1C	-0.8	0.9	-1.4	26.9
Clc1ccc(-c2nc(-c3ccncc3)no2)c(Cl)c1	46.1*	-3.6	-9.4	6.7
CCOC(=O)N1CCN(Cc2ccc3ccccc3c2)CC1	-2.6	-2.8	-1.3	-6.3
CC1(Cc2ccc(C(F)(F)F)o2)C(=O)Nc2cc(-c3ccc(F)cc3F)ccc21 (stereo not given)	0.3	x	-3.7	x
CC(C)Cc1nc2ccccc2[nH]1	3.2	-15.7	3.6	-2.9
O=C(CCN1Cc2ccccc2C1)c1ccc2c(c1)OCCO2	10.7	x	-3.0	18.5
CN(/N=C/c1ccc2c(c1)OCO2)c1ccccc1	-2.9	3.2	-5.2	85.1*
O=C(CSc1nnc(CNC(=O)c2cccs2)o1)Nc1cccc(F)c1	-0.3	3.4	-1.5	99.1*
CCc1cc(SC#N)cc(C)c1NC(=O)CCl	8.2	-0.5	6.4	98.4*
c1cnc(Sc2ccc3nnnn3n2)nc1	-7.7	-8.5	1.4	-10.6
CC(=O)ON=C1C=CC(=C(C#N)c2ccccc2)C=C1	5.5	x	0.4	x
CCOc1ccccc1NC1=C(Cl)C(=O)N(c2ccccc2)C1=O	6.1	0.9	4.0	-0.5
CCn1c(CCc2ccccc2)nnc1SCC(N)=O	2.9	1.8	3.0	-2.7
Cc1nc(NC(=O)CSC2=NCCS2)sc1C(=O)N(C)C	4.8	4.3	6.6	98.6*
COc1ccc(C(=S)Nc2ccc(N(C)C)cc2)cc1	0.3	-7.5	2.1	99.2*
Cc1nn(C(C)C(=O)NC(C)CCc2ccccc2)c(=O)c2cc3occc3n12 (stereo not given)	-2.7	1.6	-5.1	2.9
Oc1ccc(Oc2ccc3c(C(F)(F)F)cc(C(F)(F)F)nc3n2)cc1	-0.9	10.7	6.4	98.8*
CN(C)C(=O)c1ccc(NC(=O)c2cccc(S(=O)(=O)N3CCCc4ccccc43)c2)cc1	-11.3	-8.6	-6.0	98.4*
O=C(N/N=C/c1ccc(F)c(F)c1)c1cccc(S(=O)(=O)N2CCCCC2)c1	-0.5	0.9	0.0	x
Cc1cc(=O)oc2cc(OCC(=O)NC3CCCCC3)ccc12	1.8	6.5	-7.4	-0.5
Cn1c(-c2ccccc2)cnc1SCC(=O)N1CCCc2ccccc21	-13.8	2.3	-4.7	6.5
CCc1c(O)nc(SCC(=O)Nc2cc(C)on2)n(-c2ccccc2)c1=O	3.1	2.7	3.5	96.9*
c1ccc(CCCNCCCn2cnc3c(OCc4ccccc4)ncnc32)cc1	-2.6	x	-4.6	x
CCN(CC)CCCNC(=O)c1cc(-c2ccc(O)cc2)on1	-0.3	3.3	2.2	99.1*
COc1cc(-c2csc(CCn3nc(C)cc3C)n2)cc(OC)c1OC	0.3	-4.7	1.9	98.9*
CCc1ccccc1NC1=CC(=O)CC(C)(C)C1	1.9	-16.1	7.2	2.0
CCOc1cc(/C=C(\CC(=O)O)c2nc3ccccc3s2)ccc1OC	7.2	-10.2	2.9	4.1

Source: PubChem
